# Measurements taken from PubChem BioAssay AID2314 (National Center for Advancing Translational Sciences (NCATS), 2010).
# Several values for one entry are separate records, joined by “and”; a condition that tells them apart may be missing. Equal entries are not always repeated. Hit rate of the full screen: of about 300,000 compounds, about 37,000 (12%) were called active. The list comes from a sample in which actives are over-represented; it also holds similar structures and randomly drawn compounds. Unmarked numbers belong to inactive results. Rule as the data show it: active = max response mostly above about 13% (no sharp cut-off); inactive = mostly below about 14%.
# Test: Cycloheximide Counterscreen for Small Molecule Inhibitors of Shiga Toxin; also: read at 38.3 µM for the half of the compounds with a filed dose; 0% is about no effect
# Settings: cell reporter, cycloheximide protein synthesis inhibition counterscreen; active compounds read high
row,SMILES,max response
1,CN(C)c1ccc(-c2nnc(-c3cccnc3)o2)cc1,56.2% (active)
2,COc1cc(NC(=O)C2CCN(c3cnccn3)CC2)cc(OC)c1,-1.38%
3,Cc1ccc(NC(=O)NC(=O)c2ccccc2)cc1F,25.9% (active)
4,Cc1c(Cl)c([N+](=O)[O-])nn1CC(=O)NCCCN1CCOCC1,-1.84%
5,COc1ccc(/C(C)=N/Nc2cc(C(F)(F)F)ccc2Cl)c(OC)c1,-5.52%
6,Cc1ccsc1/C=C1\SC(N2CCOCC2)=NC1=O,32.7% (active)
7,COc1cccc(NC(=O)NCCN2CCCCC2)c1,0.722%
8,CCOC(=O)N1CCN(C(=O)C(=O)Nc2sc3c(c2C#N)CC(C)(C)OC3)CC1,-4.16%
9,O=C(NCc1cccs1)c1ccc(CS(=O)Cc2ccccc2Cl)o1 (stereo not drawn),-1.19%
10,Cc1ccc2oc(=O)c3cnn(CC(=O)N(Cc4ccco4)C4CCCCC4)c3c2c1,-5.66%
11,OC(CNCc1ccc(Cl)c(Cl)c1)c1ccccc1 (stereo not drawn),9.74%
12,N#CC1(C#N)C(C(=O)C23CC4CC(CC(C4)C2)C3)C12CCOCC2 (stereo not drawn),2.45%
13,CC(=O)O[C@H]1c2ccccc2-c2ccccc2[C@@H]1OC(C)=O,0.95%
14,COc1ccc(-c2nc3n(c2Br)CCC3)cc1,45.3% (active)
15,Cc1onc(-c2ccccc2)c1C(=O)Nc1ccccc1C#N,3.86%
16,CCCN1CCC(=O)N(C(CSc2ccc(C)cc2)Cc2ccccc2)CC1 (stereo not drawn),7.93%
17,O=C(CNC(=O)C(c1ccccc1)c1ccccc1)N/N=C\c1ccc2c(c1)OCO2,35.9% (active)
18,COc1ccc(C(=O)/C=C/Nc2ccccn2)cc1,2.25%
19,Cc1ccc(-c2cc(N)on2)cc1,21% (active)
20,O=C(NCc1ccccc1)[C@H]1C[C@@H]1[C@H](NP(=O)(c1ccccc1)c1ccccc1)c1ccccc1,4.56%
21,COc1ccc(-n2cnc3cc(C(=O)NC4CCCC4)ccc32)cc1,-1.06%
22,COCCCNC(=S)N1CCN(c2nc(-c3cccc(OC)c3)cs2)CC1,9.62%
23,COCCCn1c(SCc2cccc(OC)c2)nc2cc(OC)c(OC)cc2c1=N,6.77%
24,O=S(=O)(Nc1ccc2nc(-c3ccco3)[nH]c2c1)c1ccccc1,33.7% (active)

row,SMILES,max response
1,COc1ccc(Cl)cc1NC(=O)CN(C)C(=O)CNC(=O)C12CC3CC(CC(C3)C1)C2,6.85%
2,COc1cccc(CNc2nc3nc4c(c(=O)n3[nH]2)CCC4)c1,-3.21%
3,O=C(c1ccc2c(c1)OCO2)N1CCOCC1,-3.42%
4,Cc1ccc(C(=O)Nc2ccc3c(c2)OCO3)cc1S(=O)(=O)N1CCCCC1,19.6% (active)
5,O=C(Nc1cc(S(=O)(=O)N2CCOCC2)ccc1Cl)c1cc(=O)c2ccccc2o1,2.68%
6,CC(C)CCC(C)NC(=O)c1ccc2nccnc2c1 (stereo not drawn),53.8% (active)
7,CC(C)CC(=O)N1CCN(Cc2ccccc2Br)CC1,-2%
8,COc1ccc(C2C(C#N)=C(N)Oc3cc(N)ccc32)cc1OC (stereo not drawn),11.4%
9,CN(C)C(=O)c1ccc2c(c1)C1C3CCC(C3)C1C(c1ccccc1)N2 (stereo not drawn),-4.56%
10,Cc1nc(/N=C(\N)NC(=O)NC2CCCCC2)nc2ccccc12,8.1%
11,COc1cccc(C2Nc3cccc4cccc(c34)N2)c1,1.12%
12,Cc1ccc(C)c(S(=O)(=O)Nc2cc(C)on2)c1,-1.71%
13,O=C(Cc1ccc(S(=O)(=O)N2CCCC2)s1)NC1CCCCCC1,0.894%
14,COc1cc(NC(=O)C2=CC(c3ccco3)=NS(=O)(=O)N2C)cc(OC)c1OC,2.06%
15,Cc1ccc(S(=O)(=O)NCCSC(C)(C)C)cc1,1.94%
16,O=C(O)Cc1sc(-c2ccccc2)nc1-c1cccs1,16.4%
17,COc1cc(OC)c(C(=O)Nc2ccc(N(C)C)cc2)cc1OC,40.8% (active)
18,Cc1ccccc1-c1ccc(C(=O)O)s1,27.3%
19,C[C@H](NC(=O)NCCc1ccccc1)C(=O)O,-6.82%
20,NC1=NC(=O)C(Cc2cccc(Cl)c2)S1 (stereo not drawn),13%
21,S=C(NCCc1ccccc1)NCC1CCCO1 (stereo not drawn),29.4% (active)
22,COc1cccc(NC(=O)c2nn(C34CC5CC(CC(C5)C3)C4)cc2[N+](=O)[O-])c1,13.1%
23,CCn1c(Cc2ccc(OC)cc2)nnc1SCC(=O)Nc1ccc(N2CCOCC2)cc1,-3.63%
24,Cc1cccc(C2=N/C(=C/c3cccs3)C(=O)O2)c1,29.6% (active)

row,SMILES,max response
1,O=c1[nH]c(=S)[nH]c2[nH]c(=S)[nH]c12,-3.22%
2,CC(=O)N1C(C)c2ccccc2C(C)(C)CC12CCCCC2 (stereo not drawn),-1.42%
3,O=C(Nc1ccccc1)c1ccc2c(c1)OCCCO2,41.3% (active)
4,CCN(CC)CCOCCOc1ccc(Cl)c2ccccc12,-2.87%
5,NCCCCC(N)C(=O)O (stereo not drawn),-7.46%
6,CCN(CC)CCC(c1cc(OC)c(OC)c(OC)c1)c1c(OC)cc(OC)c2c(-c3ccccc3)cc(=O)oc12 (stereo not drawn),-8.53% and -14.6%
7,O=C(Nc1ccccc1C(=O)O)c1ccc(N2C(=O)C3CC=CCC3C2=O)cc1 (stereo not drawn),-5.5%
8,Cc1cc(C)nc(NC(=O)Nc2ccccc2C(F)(F)F)n1,25.8% (active)
9,CCOc1cc2[nH]c(=O)n(Cc3ccc(C(=O)NCCCN4CCCC4=O)cc3)c(=O)c2cc1OCC,3.4%
10,COc1ccc(C2NC(=O)N(C)C(C)=C2[N+](=O)[O-])cc1 (stereo not drawn),-2.28%
11,Cc1ccccc1N(C(=O)CNC(=O)c1cccs1)C(C(=O)NC1CCCC1)c1ccncc1 (stereo not drawn),-8.35%
12,C/C(N)=C(/C#N)C(=O)COC(=O)C1=NN(c2ccccc2)C(=O)CC1,-5.97%
13,OC(COCCC12CC3CC(CC(C3)C1)C2)CN1CCCCC1 (stereo not drawn),-4.31%
14,C[C@H]1CCC(=O)N([C@H](CSc2ccccc2)Cc2ccccc2)CC1,6.38%
15,Cc1ccc(O)c(-c2cc(C(=O)NCc3ccccc3)[nH]n2)c1,11.1%
16,Cc1cccc2[nH]c(CN(C)C(=O)C3CCC(=O)N(CCc4ccccc4)C3)nc12 (stereo not drawn),-2.09%
17,Cc1ccc(NS(=O)(=O)c2cn(C)c(=O)n(C)c2=O)c(C)c1,-0.304%
18,COc1cccc(/C=N/NC(=O)c2cccc([N+](=O)[O-])c2)c1OS(=O)(=O)c1ccc(C)cc1,1.94%
19,Cc1cc(C(C)(C)C)oc1C(=O)N(CC(=O)NC1CCCC1)Cc1ccc(Cl)cc1,2.13%
20,O=C(O)c1ccccc1C(=O)Nc1ccccc1[N+](=O)[O-],0.991%
21,O=C(CN1C2=NCCN2c2ccccc21)c1cccs1,4.8%
22,CC1CCCN(CC(=O)Nc2cc(Cl)ccc2Oc2ccccc2)C1 (stereo not drawn),8.16%
23,Cc1cc(S(=O)(=O)NCC(C)C)ccc1OCC(=O)NC1CC1,1.55%
24,COc1cc(C(=O)NCc2ccc3c(c2)cc(C)n3C)cc(OC)c1OC,-6.41%

row,SMILES,max response
1,Cc1cccc(NC(=O)c2cccc(C(F)(F)F)c2)c1,29.9% (active)
2,O=C(/C=C/c1ccc(Cl)c([N+](=O)[O-])c1)c1ccc(O)cc1,11.3%
3,Cc1c(Br)c([N+](=O)[O-])nn1CC(=O)N1CCN(Cc2ccccc2)CC1,14.4% (active)
4,Cc1cccc(-c2nc(Nc3ccc(O)cc3)c3ccccc3n2)c1,-0.236%
5,CN(C)/N=C/c1cc(Cl)cc([N+](=O)[O-])c1O,-1.13%
6,COc1ccccc1OCC(O)CN1CCOCC1 (stereo not drawn),-1.33%
7,Cc1ccc(S(=O)(=O)NCC(=O)Nc2ccc3c(c2)OCCO3)cc1,6.27%
8,CCNC(=O)c1cnn(-c2ccccc2)c1-c1ccccc1,-0.397%
9,CCCS(=O)(=O)N1CCN=C1SCc1cccc(F)c1,-1.71%
10,S=C(NNC(=S)NC1CC2CCC1C2)NC1CC2C=CC1C2 (stereo not drawn),4.61%
11,COc1cc(C(=O)NCC2(c3ccccc3)CCCC2)ccc1OC(C)C,-3%
12,CC(=O)c1c(C)[nH]c(C(=O)COC(=O)c2cccc(S(=O)(=O)N(C)c3ccccc3)c2)c1C,6.94%
13,CCn1c2ccccc2c2cc(NC(=O)CNC)ccc21,-0.552%
14,Cc1ccc2sc(N(CCN(C)C)C(=O)/C=C/c3cccs3)nc2c1C,-8.25%
15,CCOc1ccc(Nc2nc(Cc3nnc(SCC(=O)c4ccc(C)cc4)o3)cs2)cc1,-3.13%
16,COc1cc(NC(=S)N2CCCC(C)C2)cc(OC)c1OC (stereo not drawn),-2.44%
17,Cc1ccc(-c2cc(C(=O)NCc3cn(C)nc3C)c3cc(Br)ccc3n2)cc1,13.1% (active)
18,CSc1ncc(C(=O)NCCCc2ccccc2)c(C)n1,10.8%
19,Cc1csc(NC(=O)CSc2ccc(-c3ccc(F)cc3)nn2)n1,-6.44%
20,O=C(NC(=S)NC1CCCCC1)c1ccc(Cl)cc1,-1.68%
21,CC(=O)Nc1c2c(nn1-c1ccc(C)cc1C)CS(=O)C2 (stereo not drawn),-1.87%
